# In PubChem BioAssay AID1159580 (chemical genetic matrix, 2015):
# The whole screen tested about 5,500 compounds, of which about 2,000 (36%) were called active. About 18% were inconclusive and are not listed. This is one part of the list. A number with no mark means an inactive call. No stated cut-off is given here; in the data, active means normalized growth mostly below about 0.91 (no sharp cut-off); inconclusive means no clear call, values can overlap the other calls; inactive means mostly above about 0.92.
# Assay: chemical genetic growth profiling, strain panel (AID 1159580);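 further: tested at 20 µM; growth read once vehicle control cultures reached saturation at 30 °C; 1 = growth at the plate median or of vehicle wells; lower values mean less growth of the strain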
# Conditions: growth OD
structure (smiles),measurement,setting,value
C[C@H]1[C@H](C)CC[C@]2(C(=O)O)CC[C@]3(C)C(=CCC4[C@@]5(C)C[C@@H](O)[C@H](O)[C@@](C)(CO)C5[C@H](O)C[C@]43C)[C@H]12 (stereo partly drawn),normalized growth,"S. cerevisiae deletion strains, locus YJR066W, strain TOR1, active compounds read low",0.909
same,normalized growth,"S. cerevisiae deletion strains, locus YKL009W, strain mrt4, active compounds read low",1.55 [resistant] (active)
same,normalized growth,"S. cerevisiae deletion strains, locus YKL068W, active compounds read low",1.23 [resistant] (active)
same,normalized growth,"S. cerevisiae deletion strains, locus YKL085W, strain MDH1 (second series), active compounds read low",1.3 [resistant] (active)
same,normalized growth,"S. cerevisiae deletion strains, locus YKL085W, strain MDH1, active compounds read low",1.3 [resistant] (active)
same,normalized growth,"S. cerevisiae deletion strains, locus YKL160W, strain elf1, active compounds read low",0.958
same,normalized growth,"S. cerevisiae deletion strains, locus YKR001C, strain vps1, active compounds read low",0.855 (active)
same,normalized growth,"S. cerevisiae deletion strains, locus YKR026C, strain gcn3, active compounds read low",0.962
same,normalized growth,"S. cerevisiae deletion strains, locus YKR091W, strain srl3, active compounds read low",0.965
same,normalized growth,"S. cerevisiae deletion strains, locus YLL001W, strain dnm1, active compounds read low",0.964
same,normalized growth,"S. cerevisiae deletion strains, locus YLL026W, active compounds read low",0.97
same,normalized growth,"S. cerevisiae deletion strains, locus YLL041C, strain sdh2, active compounds read low",0.966
same,normalized growth,"S. cerevisiae deletion strains, locus YLR027C, strain aat2, active compounds read low",0.96
same,normalized growth,"S. cerevisiae deletion strains, locus YLR039C, strain RIC1, active compounds read low",0.799
same,normalized growth,"S. cerevisiae deletion strains, locus YLR058C, strain SHM2, active compounds read low",0.993
same,normalized growth,"S. cerevisiae deletion strains, locus YLR102C, strain apc9, active compounds read low",0.976
same,normalized growth,"S. cerevisiae deletion strains, locus YLR113W, strain HOG1, active compounds read low",0.673 (active)
same,normalized growth,"S. cerevisiae deletion strains, locus YLR221C, strain rsa3, active compounds read low",0.922
same,normalized growth,"S. cerevisiae deletion strains, locus YLR258W, strain gsy2, active compounds read low",0.968
same,normalized growth,"S. cerevisiae deletion strains, locus YLR262C, strain YPT6 (second series), active compounds read low",0.919
same,normalized growth,"S. cerevisiae deletion strains, locus YLR262C, strain YPT6, active compounds read low",0.872
same,normalized growth,"S. cerevisiae deletion strains, locus YLR268W, strain sec22, active compounds read low",0.932
same,normalized growth,"S. cerevisiae deletion strains, locus YLR320W, strain mms22, active compounds read low",0.928
same,normalized growth,"S. cerevisiae deletion strains, locus YLR330W, strain CHS5, active compounds read low",0.958
same,normalized growth,"S. cerevisiae deletion strains, locus YLR342W, strain FKS1 (second series), active compounds read low",0.915
same,normalized growth,"S. cerevisiae deletion strains, locus YLR342W, strain FKS1, active compounds read low",0.982
same,normalized growth,"S. cerevisiae deletion strains, locus YLR357W, strain rsc2, active compounds read low",0.921
same,normalized growth,"S. cerevisiae deletion strains, locus YLR370C, strain arc18, active compounds read low",0.967
same,normalized growth,"S. cerevisiae deletion strains, locus YLR371W, strain rom2, active compounds read low",0.921
same,normalized growth,"S. cerevisiae deletion strains, locus YLR384C, strain iki3, active compounds read low",0.964
same,normalized growth,"S. cerevisiae deletion strains, locus YLR418C, strain cdc73, active compounds read low",0.901
same,normalized growth,"S. cerevisiae deletion strains, locus YML016C, strain PPZ1, active compounds read low",0.99
same,normalized growth,"S. cerevisiae deletion strains, locus YML032C, strain rad52, active compounds read low",0.959
same,normalized growth,"S. cerevisiae deletion strains, locus YML120C, strain ndi1, active compounds read low",0.951
same,normalized growth,"S. cerevisiae deletion strains, locus YML124C, strain tub3, active compounds read low",0.963
same,normalized growth,"S. cerevisiae deletion strains, locus YMR058W, strain fet3, active compounds read low",0.972
same,normalized growth,"S. cerevisiae deletion strains, locus YMR078C, strain ctf18, active compounds read low",0.979
same,normalized growth,"S. cerevisiae deletion strains, locus YMR125W, strain sto1, active compounds read low",0.966
same,normalized growth,"S. cerevisiae deletion strains, locus YMR129W, active compounds read low",0.962
same,normalized growth,"S. cerevisiae deletion strains, locus YMR205C, strain PFK2, active compounds read low",0.909
same,normalized growth,"S. cerevisiae deletion strains, locus YMR223W, strain ubp8, active compounds read low",0.905
same,normalized growth,"S. cerevisiae deletion strains, locus YMR231W, strain pep5, active compounds read low",0.978
same,normalized growth,"S. cerevisiae deletion strains, locus YMR307W, strain GAS1, active compounds read low",0.6
same,normalized growth,"S. cerevisiae deletion strains, locus YNL067W, strain RPL9B, active compounds read low",0.942
same,normalized growth,"S. cerevisiae deletion strains, locus YNL071W, strain lat1, active compounds read low",0.973
same,normalized growth,"S. cerevisiae deletion strains, locus YNL183C, strain NPR1, active compounds read low",0.905
same,normalized growth,"S. cerevisiae deletion strains, locus YNL209W, strain ssb2, active compounds read low",0.961
same,normalized growth,"S. cerevisiae deletion strains, locus YNL233W, strain BNI4, active compounds read low",0.927
same,normalized growth,"S. cerevisiae deletion strains, locus YNL248C, strain rpa49, active compounds read low",0.964
same,normalized growth,"S. cerevisiae deletion strains, locus YNL250W, strain rad50, active compounds read low",0.98
same,normalized growth,"S. cerevisiae deletion strains, locus YNL271C, strain bni1, active compounds read low",0.907 (active)
same,normalized growth,"S. cerevisiae deletion strains, locus YNL298W, strain CLA4, active compounds read low",0.869 (active)
same,normalized growth,"S. cerevisiae deletion strains, locus YNL307C, strain MCK1, active compounds read low",0.994
same,normalized growth,"S. cerevisiae deletion strains, locus YNL322C, strain KRE1 (second series), active compounds read low",0.98
same,normalized growth,"S. cerevisiae deletion strains, locus YNL322C, strain KRE1, active compounds read low",0.984
same,normalized growth,"S. cerevisiae deletion strains, locus YNR049C, strain mso1, active compounds read low",0.987
same,normalized growth,"S. cerevisiae deletion strains, locus YNR052C, strain pop2, active compounds read low",0.914 (active)
same,normalized growth,"S. cerevisiae deletion strains, locus YOL006C, strain TOP1, active compounds read low",0.915
same,normalized growth,"S. cerevisiae deletion strains, locus YOL012C, strain htz1",0.605
same,normalized growth,"S. cerevisiae deletion strains, locus YOL147C, strain pex11, active compounds read low",0.985
same,normalized growth,"S. cerevisiae deletion strains, locus YOR001W, strain rrp6, active compounds read low",0.907
same,normalized growth,"S. cerevisiae deletion strains, locus YOR061W, strain CKA2, active compounds read low",0.994
same,normalized growth,"S. cerevisiae deletion strains, locus YOR069W, strain VPS5, active compounds read low",0.998
same,normalized growth,"S. cerevisiae deletion strains, locus YOR070C, strain gyp1, active compounds read low",0.966
same,normalized growth,"S. cerevisiae deletion strains, locus YOR080W, strain dia2, active compounds read low",0.967
same,normalized growth,"S. cerevisiae deletion strains, locus YOR083W, strain WHI5, active compounds read low",0.954
same,normalized growth,"S. cerevisiae deletion strains, locus YOR106W, strain vam3, active compounds read low",0.972
same,normalized growth,"S. cerevisiae deletion strains, locus YOR136W, strain idh2, active compounds read low",0.931
same,normalized growth,"S. cerevisiae deletion strains, locus YOR144C, strain elg1, active compounds read low",0.958
same,normalized growth,"S. cerevisiae deletion strains, locus YOR184W, strain ser1, active compounds read low",0.946
same,normalized growth,"S. cerevisiae deletion strains, locus YOR231W, strain MKK1, active compounds read low",0.982
same,normalized growth,"S. cerevisiae deletion strains, locus YOR265W, strain rbl2, active compounds read low",0.98
same,normalized growth,"S. cerevisiae deletion strains, locus YOR270C, strain vph1, active compounds read low",0.851
same,normalized growth,"S. cerevisiae deletion strains, locus YOR290C, strain snf2, active compounds read low",0.971
same,normalized growth,"S. cerevisiae deletion strains, locus YOR316C, strain cot1, active compounds read low",0.962
same,normalized growth,"S. cerevisiae deletion strains, locus YPL051W, strain arl3, active compounds read low",0.959
same,normalized growth,"S. cerevisiae deletion strains, locus YPL055C, strain LGE1, active compounds read low",0.938
same,normalized growth,"S. cerevisiae deletion strains, locus YPL078C, strain atp4, active compounds read low",0.984
same,normalized growth,"S. cerevisiae deletion strains, locus YPL106C, strain sse1, active compounds read low",0.895
same,normalized growth,"S. cerevisiae deletion strains, locus YPL240C, strain hsp82, active compounds read low",0.953
same,normalized growth,"S. cerevisiae deletion strains, locus YPL241C, strain CIN2, active compounds read low",1
same,normalized growth,"S. cerevisiae deletion strains, locus YPL256C, strain CLN2, active compounds read low",0.958
same,normalized growth,"S. cerevisiae deletion strains, locus YPR119W, strain clb2, active compounds read low",0.978
same,normalized growth,"S. cerevisiae deletion strains, locus YPR141C, strain kar3, active compounds read low",0.974
same,normalized growth,"S. cerevisiae deletion strains, locus YPR163C, strain tif3, active compounds read low",0.969
same,normalized growth,"S. cerevisiae deletion strains, locus YPR167C, strain met16, active compounds read low",0.974
same,normalized growth,"S. cerevisiae deletion strains, strain wtn01, active compounds read low",0.94
same,normalized growth,"S. cerevisiae strains, strain wild type, active compounds read low",0.961
